Results filed as inconclusive are left out. Activity calls are given as the source filed them. The calls were made as follows, unless noted: active = hit-call score of the fitted dose curve at least 0.9, where 1 is the maximum; inactive = score below 0.9.
Read-out: sulfotransferase (SULT2A), SULT2A1 (gene 6822)
Assay: CLD_SULT2A_48hr: CellzDirect (CLD) Gene Expression Assay for sulfotransferase (SULT2A) at 48 hours (AID 2283710; active = hit-call score of the fitted dose curve at least 0.9, where 1 is the maximum;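 also: hits raise SULT2A1 transcript above the 0.2% DMSO vehicle baseline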)
Summary of the method: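 Primary human hepatocytes (two donor preparations) dosed daily for two days with chemicals at multiple concentrations, vehicle 0.2% DMSO; SULT2A1 mRNA induction at 48 h by quantitative nuclease protection assay, chemiluminescent read-out, fitted for gain of signal versus DMSO.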

| Compound | outcome | AC50 |
| --- | --- | --- |
| COC(=O)CSc1cc(N=c2sc(=O)n3n2CCCC3)c(F)cc1Cl | inactive |  |
| CCCCC(CC)CN1C(=O)C2C3C=CC(C3)C2C1=O (stereo not given) |  | 20 µM (active) |
| CC(C)(C)[C@@H](O)[C@@H](Cc1ccc(Cl)cc1)n1cncn1 | inactive |  |
| CCCCOCCOCCOCc1cc2c(cc1CCC)OCO2 |  | 12 µM (active) |
| CCN(CC)C(=O)c1cccc(C)c1 | inactive |  |
| CCCCC(CC)COC(=O)c1ccccc1C(=O)O (stereo not given) | inactive |  |
| CCOC(=O)NCCOc1ccc(Oc2ccccc2)cc1 | inactive |  |
| CCCCOC(=O)C(C)Oc1ccc(Oc2ccc(C(F)(F)F)cn2)cc1 (stereo not given) | inactive |  |
| c1ccc(Nc2ccccc2)cc1 |  | 3.48 µM (active) |
| CCN(Cc1c(F)cccc1Cl)c1c([N+](=O)[O-])cc(C(F)(F)F)cc1[N+](=O)[O-] | inactive |  |
| CCCN(CCC)c1c([N+](=O)[O-])cc(C(F)(F)F)c(N)c1[N+](=O)[O-] | inactive |  |

Read-out: HMG-CoA synthase (HMGCS2), HMGCS2 (gene 3158)
Assay: CLD_HMGCS2_48hr: CellzDirect (CLD) Gene Expression Assay for HMG-CoA synthase (HMGCS2) at 48 hours (AID 2283711; active = hit-call score of the fitted dose curve at least 0.9, where 1 is the maximum)
Summary of the method: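 Primary human hepatocytes from two donors dosed daily for two days, 0.2% DMSO vehicle. HMGCS2 mRNA measured 48 h after dosing by quantitative nuclease protection assay with chemiluminescent read-out; induction fitted relative to DMSO, cytotoxicity flagged by microscopy.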

| Compound | outcome | AC50 |
| --- | --- | --- |
| COc1nc(C)nc(NC(=O)NS(=O)(=O)c2ccccc2OCCCl)n1 | inactive |  |
| CC(C)(C)[C@@H](O)[C@@H](Cc1ccc(Cl)cc1)n1cncn1 | inactive |  |
| CCCCOCCOCCOCc1cc2c(cc1CCC)OCO2 | inactive |  |
| COC(=O)c1cccc(C)c1S(=O)(=O)NC(=O)Nc1nc(OCC(F)(F)F)nc(N(C)C)n1 | inactive |  |
| CCCCC(CC)COC(=O)c1ccccc1C(=O)O (stereo not given) | inactive |  |
| CCCCOC(=O)C(C)Oc1ccc(Oc2ccc(C(F)(F)F)cn2)cc1 (stereo not given) |  | 0.263 µM (active) |
| CCCCOC(=O)[C@@H](C)Oc1ccc(Oc2ccc(C(F)(F)F)cn2)cc1 | inactive |  |
| CCCCCCC(C)OC(=O)COc1nc(F)c(Cl)c(N)c1Cl (stereo not given) | inactive |  |
| c1ccc(Nc2ccccc2)cc1 | inactive |  |
| c1ccc2[nH]c(-c3cscn3)nc2c1 | inactive |  |

System: not listed separately
Assay: STM_H9_OrnithineISnorm_perc: Stemina devTOX quickPredict H9 human embryonic stem cell (hESC)-based Assay for Ornithine (ORN) Metabolite Biomarker, Normalized (AID 2283712);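 also: ornithine released into spent medium during last day measured by mass spectrometry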
Summary of the method: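 Undifferentiated pluripotent H9 hESCs were exposed to compound for 72h, with media and compound replaced every 24h. Ornithine in final 24-h conditioned media was measured by UPLC-HRMS, normalized to 13C-labeled spike-in standard and to median 0.1% DMSO control.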

| Compound | AC50 | outcome |
| --- | --- | --- |
| COC(=O)CSc1cc(N=c2sc(=O)n3n2CCCC3)c(F)cc1Cl | 78.8 µM (active) |  |
| CC(C)CCCCCCc1ccc(O)cc1 | 73.4 µM (active) |  |
| CC(C)(C)[C@@H](O)[C@@H](Cc1ccc(Cl)cc1)n1cncn1 |  | inactive |
| CCCCC(CC)COC(=O)c1ccccc1C(=O)O (stereo not given) | 341 µM (active) |  |
| O=C(c1ccc(O)cc1O)c1ccc(O)cc1O | 51.1 µM (active) |  |
| C[C@]12C[C@H](O)[C@H]3[C@@H](CCC4=CC(=O)CC[C@@]43C)[C@@H]1CC[C@@H]2C(=O)CO | 77 µM (active) |  |
| CN(C)C(=O)Nc1ccc(Cl)c(Cl)c1 |  | inactive |
| O=C(Nc1ccc([N+](=O)[O-])cc1Cl)c1cc(Cl)ccc1O |  | inactive |
| CCCCOC(=O)C(C)Oc1ccc(Oc2ccc(C(F)(F)F)cn2)cc1 (stereo not given) |  | inactive |
| CCCCOC(=O)[C@@H](C)Oc1ccc(Oc2ccc(C(F)(F)F)cn2)cc1 | 80.7 µM (active) |  |
| N[C@@H](Cc1cc(I)c(Oc2ccc(O)c(I)c2)c(I)c1)C(=O)O |  | inactive |
| CCN(Cc1c(F)cccc1Cl)c1c([N+](=O)[O-])cc(C(F)(F)F)cc1[N+](=O)[O-] | 17.2 µM (active) |  |
| CCCN(CCC)c1c([N+](=O)[O-])cc(C(F)(F)F)c(N)c1[N+](=O)[O-] |  | inactive |
| S=C(S)NCCNC(=S)S.[Mn+2].[S-]C([S-])=NCCN=C([S-])[S-].[Zn+2] |  | inactive |

System: not listed separately
Assay: STM_H9_CystineISnorm_perc: Stemina devTOX quickPredict H9 human embryonic stem cell (hESC)-based Assay for Cystine (CYSS) Metabolite Biomarker, Normalized (AID 2283713)
Summary of the method: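 Undifferentiated H9 hESCs were exposed to compound for 72h, with medium and compound replaced every 24h. Final-24h conditioned medium was deproteinized and analyzed by UPLC-HRMS. Cystine EIC area was normalized to spiked C13 standard and 0.1% DMSO median.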

| Compound | AC50 | outcome |
| --- | --- | --- |
| COC(=O)CSc1cc(N=c2sc(=O)n3n2CCCC3)c(F)cc1Cl | 83 µM (active) |  |
| CC(C)CCCCCCc1ccc(O)cc1 | 70 µM (active) |  |
| CC(C)(C)[C@@H](O)[C@@H](Cc1ccc(Cl)cc1)n1cncn1 |  | inactive |
| CCCCC(CC)COC(=O)c1ccccc1C(=O)O (stereo not given) | 250 µM (active) |  |
| O=C(c1ccc(O)cc1O)c1ccc(O)cc1O | 18.5 µM (active) |  |
| C[C@]12C[C@H](O)[C@H]3[C@@H](CCC4=CC(=O)CC[C@@]43C)[C@@H]1CC[C@@H]2C(=O)CO | 81.5 µM (active) |  |
| CN(C)C(=O)Nc1ccc(Cl)c(Cl)c1 | 70.5 µM (active) |  |
| O=C(Nc1ccc([N+](=O)[O-])cc1Cl)c1cc(Cl)ccc1O |  | inactive |
| CCCCOC(=O)C(C)Oc1ccc(Oc2ccc(C(F)(F)F)cn2)cc1 (stereo not given) |  | inactive |
| CCCCOC(=O)[C@@H](C)Oc1ccc(Oc2ccc(C(F)(F)F)cn2)cc1 | 42.8 µM (active) |  |
| N[C@@H](Cc1cc(I)c(Oc2ccc(O)c(I)c2)c(I)c1)C(=O)O |  | inactive |
| CCN(Cc1c(F)cccc1Cl)c1c([N+](=O)[O-])cc(C(F)(F)F)cc1[N+](=O)[O-] |  | inactive |
| CCCN(CCC)c1c([N+](=O)[O-])cc(C(F)(F)F)c(N)c1[N+](=O)[O-] |  | inactive |
| S=C(S)NCCNC(=S)S.[Mn+2].[S-]C([S-])=NCCN=C([S-])[S-].[Zn+2] |  | inactive |

Read-out: not listed separately
Assay: CEETOX_H295R_MTT_cell_viability: Viability Assessment in the CeeTox HT-H295R MTT Assay (AID 2283718);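 as to AC50: curve fitted both ways so AC50 may mark viability loss or gain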
Summary of the method: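 Human H295R adrenal cells, prestimulated 48 h with 10 uM forskolin, were exposed 48 h to chemicals in 0.1% DMSO. Viability was measured in the same wells by MTT (0.5 mg/ml, 4 h, 37 C), absorbance 570/650 nm, as percent of controls.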

| Compound | outcome | AC50 |
| --- | --- | --- |
| CCCCC(CC)CN1C(=O)C2C3C=CC(C3)C2C1=O (stereo not given) | inactive |  |
| CC(C)(C)[C@@H](O)[C@@H](Cc1ccc(Cl)cc1)n1cncn1 | inactive |  |
| CCCCOCCOCCOCc1cc2c(cc1CCC)OCO2 | inactive |  |
| CCCCC(CC)COC(=O)c1ccccc1C(=O)O (stereo not given) | inactive |  |
| C[C@]12C[C@H](O)[C@H]3[C@@H](CCC4=CC(=O)CC[C@@]43C)[C@@H]1CC[C@@H]2C(=O)CO | inactive |  |
| CN(C)C(=O)Nc1ccc(Cl)c(Cl)c1 | inactive |  |
| O=C(Nc1ccc([N+](=O)[O-])cc1Cl)c1cc(Cl)ccc1O | inactive |  |
| CCCCOC(=O)[C@@H](C)Oc1ccc(Oc2ccc(C(F)(F)F)cn2)cc1 | inactive |  |
| CC(=O)[C@H]1CC[C@H]2[C@@H]3CCC4=CC(=O)CC[C@]4(C)[C@H]3CC[C@]12C | inactive |  |
| CCOC(=O)c1ccc(O)cc1 | inactive |  |
| c1ccc(Nc2ccccc2)cc1 | inactive |  |
| CC(=O)S[C@@H]1CC2=CC(=O)CC[C@]2(C)[C@H]2CC[C@@]3(C)[C@@H](CC[C@@]34CCC(=O)O4)[C@H]12 | inactive |  |
| CCN(Cc1c(F)cccc1Cl)c1c([N+](=O)[O-])cc(C(F)(F)F)cc1[N+](=O)[O-] |  | 13.3 µM (active) |
| S=C(S)NCCNC(=S)S.[Mn+2].[S-]C([S-])=NCCN=C([S-])[S-].[Zn+2] |  | 1.19 µM (active) |
| c1ccc2[nH]c(-c3cscn3)nc2c1 | inactive |  |
| C#C[C@]1(O)CC[C@H]2[C@@H]3CCC4=CC(=O)CC[C@@H]4[C@H]3CC[C@@]21CC | inactive |  |
